# Test results from ChEMBL document CHEMBL3433997, “St. Jude Leishmania screening dataset” (2016).
# Several values for one entry are separate records, joined by “and”; a condition that tells them apart may be missing. Equal entries are not always repeated.
# Molecular target: Solute carrier family 2, facilitated glucose transporter member 1 (Homo sapiens) (UniProt P11166)
# Experiment: ST_JUDE_LEISH: Cytotoxicity at 2uM final concentration against transgenic Leishmania Mexicana promastigotes LmGLUT1 that are glucose transport deficient and complemented with the human glucose transporter GLUT1. Activity is measured by DNA content using SYBR green in vitro
# Assay type: functional
# Sequence of Solute carrier family 2, facilitated glucose transporter member 1 (Homo sapiens) (P11166 whole entry): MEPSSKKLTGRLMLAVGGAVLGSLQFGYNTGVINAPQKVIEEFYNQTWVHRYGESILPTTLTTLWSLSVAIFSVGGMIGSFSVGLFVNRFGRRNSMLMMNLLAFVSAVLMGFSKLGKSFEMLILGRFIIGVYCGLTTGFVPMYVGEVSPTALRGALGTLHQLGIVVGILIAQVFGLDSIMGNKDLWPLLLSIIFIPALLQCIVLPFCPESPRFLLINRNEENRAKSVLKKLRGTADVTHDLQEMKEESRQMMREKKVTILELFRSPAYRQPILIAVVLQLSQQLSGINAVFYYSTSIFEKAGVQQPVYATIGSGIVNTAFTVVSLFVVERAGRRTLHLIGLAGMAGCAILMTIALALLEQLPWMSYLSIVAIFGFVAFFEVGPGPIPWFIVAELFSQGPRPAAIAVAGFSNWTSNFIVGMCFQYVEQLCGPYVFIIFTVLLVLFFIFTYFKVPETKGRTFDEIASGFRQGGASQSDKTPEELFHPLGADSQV
row,Structure (SMILES),inhibition
1,Cc1cccc2[nH]cc(C3CCN(CC4CCC(NC(=O)/C=C/c5ccc(Cl)c(Cl)c5)CC4)CC3)c12 (stereo unspecified),0.63%
2,COC(=O)c1ccc(CC(C)NCC(O)c2cccc(I)c2)cc1 (stereo unspecified),-0.53%
3,COCCSc1ccc(CC(C)NCC(O)c2cccc(Cl)c2)cc1 (stereo unspecified),0.56%
4,CCCCn1c(C)c(C(=O)OCC)c2cc(OC(C)=O)c(Br)cc21,1.92%
5,CN1CC=C(c2c[nH]c3ccc(Sc4ccccc4)cc23)CC1,1.74%
6,NC(=O)CN1CC=C(c2c[nH]c3ccc(Br)cc23)CC1,-1.87%
7,FC(F)(F)c1ccc(NC(=S)NC2CCC(CN3CCC(c4c[nH]c5ccccc45)CC3)CC2)cc1 (stereo unspecified),13.2% and 1.58%
8,Cc1ccc(CC(C)(C)NCC(O)c2cccc(C(F)(F)F)c2)cc1 (stereo unspecified),2.49%
9,O=C(/C=C/c1ccc(O)cc1)NC1CCC(CN2CCC(c3c[nH]c4ccccc34)CC2)CC1 (stereo unspecified),-4.73%
10,Cc1[nH]c2ccccc2c1C1=CCN(CCCCC2(C)C(=O)Nc3ccccc32)CC1 (stereo unspecified),2.98%
11,O=C(NC1CCC(N2CCC3(CC2)C(=O)NCN3c2ccccc2)CC1)c1cc2ccccc2[nH]1 (stereo unspecified),-0.44%
12,CC[C@H]1CN2CC[C@H]1C[C@H]2[C@H](O)c1cc(-c2cccc(C)c2)nc2ccc(OC)cc12,3.99%
13,CCOC(C(=O)OCCN(C(C)C)C(C)C)(c1ccccc1)c1ccccc1,-0.14%
14,OC(CNCc1ccccc1OC(F)F)c1cccc(C(F)(F)F)c1 (stereo unspecified),1.52%
15,C#CCN1CCC2=C(C1)c1c(O)cc(C(C)C(C)CCc3ccc(F)cc3)cc1OC2(C)C (stereo unspecified),0.45%
16,COc1ccc(C(=O)C2CC2CN2CC=C(c3c[nH]c4cccc(Br)c34)CC2)cc1 (stereo unspecified),4.26%
